A short description of assay [1]: NCI Yeast Anticancer Drug Screen. Data for the rad50 strain (AID 155).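 Note: 0% = growth of vehicle-only cultures of the same strain.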 As to conditions: S. cerevisiae rad50 strain growth inhibition, stronger effect = higher value. The gist of the method:
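Vehicle-treated cultures provide the reference for the growth inhibition reported for compound-exposed, repair-deficient yeast.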

Assay [2] in a line: NCI Yeast Anticancer Drug Screen. Data for the mec2-1 strain (AID 157). As to conditions: S. cerevisiae mec2-1 strain, stronger effect = higher value. Put shortly: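 Each compound was tested on mec2-1 yeast, a strain altered in DNA damage repair or cell cycle control. Growth inhibition is reported relative to vehicle.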
A short description of assay [3]: NCI Yeast Anticancer Drug Screen. Data for the sgs1 mgt1 strain (AID 161).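 Note: 0% = growth of cultures given vehicle only.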 As to conditions: S. cerevisiae sgs1 mgt1 strain, stronger effect = higher value. The gist of the method: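 Mutant yeast exposed to compound; growth scored against vehicle-only wells.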
Assay [4] is described as follows: NCI Yeast Anticancer Drug Screen. Data for the cln2 rad14 strain (AID 165).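 Note: 0% = growth equal to vehicle treated cultures.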 The settings on record: S. cerevisiae cln2 rad14 strain, stronger effect = higher value. The gist of the method:
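Test compounds were added to cln2 rad14 yeast cultures; inhibition of growth was then determined by comparison with vehicle treatment.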

Assay [5] is described as follows: NCI Yeast Anticancer Drug Screen. Data for the bub3 strain (AID 167). As to conditions: S. cerevisiae bub3 mutant strain, stronger effect = higher value. Put shortly:
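Mutant yeast screening strain plus compound; vehicle-treated cultures serve as the 0% inhibition reference.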

The nature of assay [6]: NCI Yeast Anticancer Drug Screen. Data for the mlh1 rad18 strain (AID 175). The settings on record: S. cerevisiae mlh1 rad18 strain growth inhibition, stronger effect = higher value. Put shortly:
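Inhibition values reflect reduced growth of mutant yeast versus vehicle-treated controls following compound exposure; the mutations affect DNA damage repair.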

Setting [7] is: at 5.0 µM (retest, dose inferred, filed as 0.5).
Where [8] appears, read: at 50.0 µM (retest, dose inferred, filed as 5.0).

In PubChem BioAssay (NCI) one finds growth inhibition data, which are given here for seven compounds.

Structures are written as SMILES. Values joined by “and” are separate entries in the source; they are usually repeats but may differ in a detail not shown here. Equal entries are not always repeated. About 79,000 compounds went through this panel and 15% of them were active in at least one assay; those are over-represented in the sample as a whole. Where a structure was tested more than once in an assay, its records may differ in their call. Active and inactive are the calls of the source. Cut-off read from the data, not from the text of the source: active = growth inhibition above about 70%; inactive = the rest.

On to `O=C(C(c1ccccc1)c1ccccc1)C(c1ccccc1)c1ccccc1`, for which the growth inhibition in assay [1] (setting [7]) was 0% (inactive); in assay [1] (setting [8]) it was -12% (inactive); in assay [1] (at 50.0 µM), 25% (inactive); in assay [2] (setting [7]), -6% (inactive); in assay [2] (setting [8]) it was -13% (inactive); in assay [2] (at 50.0 µM) it was 0.85% (inactive). Further, the growth inhibition was -1% (inactive) in assay [3] (setting [7]); -18% (inactive) in assay [3] (setting [8]); 4.8% (inactive) in assay [3] (at 50.0 µM); 2% (inactive) in assay [4] (setting [7]); -30% (inactive) in assay [4] (setting [8]); 43.9% (inactive) in assay [4] (at 50.0 µM). Moreover, the growth inhibition is 0% (inactive) in assay [5] (setting [7]); 28% (inactive) in assay [5] (setting [8]); -6.25% (inactive) in assay [5] (at 50.0 µM); 0% (inactive) in assay [6] (setting [7]); -4% (inactive) in assay [6] (setting [8]); 1.55% (inactive) in assay [6] (at 50.0 µM).
On to `O=C1OC(CN2CCOCC2)CN1/N=C/c1ccc([N+](=O)[O-])o1` (stereo unspecified), for which the growth inhibition was 6% (inactive) in assay [1] (setting [7]); 50% (inactive) in assay [1] (setting [8]); 65.8% (inactive) and -2.7% (inactive) in assay [1] (at 50.0 µM); 8% (inactive) in assay [2] (setting [7]); 41% (inactive) in assay [2] (setting [8]); 26.6% (inactive) and 14.2% (inactive) in assay [2] (at 50.0 µM). Besides, the growth inhibition in assay [3] (setting [7]) is 18% (inactive); in assay [3] (setting [8]), 80% (active); in assay [3] (at 50.0 µM) it was 86% (active) and 69.8% (inactive); in assay [4] (setting [7]), 1% (inactive); in assay [4] (setting [8]), 51% (inactive); in assay [4] (at 50.0 µM) it was 38.3% (inactive) and -8.55% (inactive). The growth inhibition in assay [5] (setting [7]) is -4% (inactive); in assay [5] (setting [8]), 9% (inactive); in assay [5] (at 50.0 µM) it was 36.6% (inactive) and 0.1% (inactive); in assay [6] (setting [7]), 13% (inactive); in assay [6] (setting [8]) it was 76% (active); in assay [6] (at 50.0 µM) it was 75.7% (active) and 34.3% (inactive).
Take `Cc1c(OCc2cccc3ccccc23)ccc2c(=O)cc(SCCN3CCOCC3)oc12`: the growth inhibition is 10% (inactive) in assay [1] (setting [7]); 25% (inactive) in assay [1] (setting [8]); 65.7% (inactive) in assay [1] (at 50.0 µM); -1% (inactive) in assay [2] (setting [7]); 13% (inactive) in assay [2] (setting [8]); 30.2% (inactive) in assay [2] (at 50.0 µM). Moreover, the growth inhibition in assay [3] (setting [7]) was 6% (inactive); in assay [3] (setting [8]), 49% (inactive); in assay [3] (at 50.0 µM), 83% (active); in assay [4] (setting [7]), 5% (inactive); in assay [4] (setting [8]), 37% (inactive); in assay [4] (at 50.0 µM), 25.1% (inactive). Besides, the growth inhibition in assay [5] (setting [7]) was 7% (inactive); in assay [5] (setting [8]), 47% (inactive); in assay [5] (at 50.0 µM), 13.6% (inactive); in assay [6] (setting [7]), 7% (inactive); in assay [6] (setting [8]), 35% (inactive); in assay [6] (at 50.0 µM) it was 73.3% (active).
For the compound `Oc1c(Cl)c(Cl)c(Cl)c2ccccc12`, the growth inhibition in assay [1] (setting [7]) is 84% (active); in assay [1] (setting [8]), 95% (active); in assay [1] (at 50.0 µM), 95.5% (active); in assay [2] (setting [7]), 79% (active); in assay [2] (setting [8]) it was 98% (active); in assay [2] (at 50.0 µM), 96.8% (active). For the same compound, the growth inhibition in assay [3] (setting [7]) is 38% (inactive); in assay [3] (setting [8]), 34% (inactive); in assay [3] (at 50.0 µM) it was 95.9% (active); in assay [4] (setting [7]) it was 39% (inactive); in assay [4] (setting [8]) it was 94% (active); in assay [4] (at 50.0 µM) it was 53.4% (inactive). Moreover, the growth inhibition in assay [5] (setting [7]) is 92% (active); in assay [5] (setting [8]), 93% (active); in assay [5] (at 50.0 µM), 91.2% (active); in assay [6] (setting [7]), 87% (active); in assay [6] (setting [8]) it was 98% (active); in assay [6] (at 50.0 µM), 96.7% (active).
Take `CCOP(=O)(OCC)C(C)(CC)NC(=O)C(C(F)(F)F)C(F)(F)F` (stereo unspecified): the growth inhibition in assay [1] (setting [7]) is 21% (inactive); in assay [1] (setting [8]), 21% (inactive); in assay [1] (at 50.0 µM), -5.45% (inactive) and 2.5% (inactive); in assay [2] (setting [7]), 23% (inactive); in assay [2] (setting [8]), 13% (inactive); in assay [2] (at 50.0 µM), -14.8% (inactive) and 4% (inactive). The growth inhibition was 16% (inactive) in assay [3] (setting [7]); 13% (inactive) in assay [3] (setting [8]); -8.75% (inactive) and -2.6% (inactive) in assay [3] (at 50.0 µM); 18% (inactive) in assay [4] (setting [7]); 24% (inactive) in assay [4] (setting [8]); 5.65% (inactive) and -1.65% (inactive) in assay [4] (at 50.0 µM). Further, the growth inhibition is 20% (inactive) in assay [5] (setting [7]); 19% (inactive) in assay [5] (setting [8]); -4.95% (inactive) and -8.05% (inactive) in assay [5] (at 50.0 µM); 23% (inactive) in assay [6] (setting [7]); 18% (inactive) in assay [6] (setting [8]); 8.65% (inactive) and -16.8% (inactive) in assay [6] (at 50.0 µM).
In the case of `CN(C)C(=S)SC(=S)N(C)C`, the growth inhibition in assay [1] (setting [7]) is 97% (active) and 96% (active); in assay [1] (setting [8]) it was 99% (active) and 98% (active); in assay [1] (at 50.0 µM), 97.3% (active) and 99% (active); in assay [2] (setting [7]), 98% (active) and 94% (active); in assay [2] (setting [8]) it was 99% (active); in assay [2] (at 50.0 µM), 98.8% (active) and 98.5% (active). Besides, the growth inhibition in assay [3] (setting [7]) was 97% (active) and 94% (active); in assay [3] (setting [8]), 99% (active); in assay [3] (at 50.0 µM), 99.2% (active); in assay [4] (setting [7]), 97% (active) and 50% (inactive); in assay [4] (setting [8]) it was 97% (active); in assay [4] (at 50.0 µM), 87% (active) and 97.2% (active). The growth inhibition in assay [5] (setting [7]) is 99% (active) and 88% (active); in assay [5] (setting [8]) it was 99% (active) and 98% (active); in assay [5] (at 50.0 µM), 98.5% (active) and 99.2% (active); in assay [6] (setting [7]) it was 99% (active) and 96% (active); in assay [6] (setting [8]), 99% (active); in assay [6] (at 50.0 µM), 98% (active) and 98.8% (active).
On to `CC(C)C1=C(O)C2=C(C(=O)C1=O)C1(C)CCCC(C)(C)C1CC2O` (stereo unspecified), for which the growth inhibition in assay [1] (setting [7]) is 42% (inactive); in assay [1] (setting [8]) it was 98% (active); in assay [1] (at 50.0 µM), 36.9% (inactive) and 14.3% (inactive); in assay [2] (setting [7]) it was 55% (inactive); in assay [2] (setting [8]), 98% (active); in assay [2] (at 50.0 µM), 22.1% (inactive) and -9.35% (inactive). In addition, the growth inhibition is 48% (inactive) in assay [3] (setting [7]); 98% (active) in assay [3] (setting [8]); 45% (inactive) and 39.5% (inactive) in assay [3] (at 50.0 µM); 46% (inactive) in assay [4] (setting [7]); 98% (active) in assay [4] (setting [8]); 32.4% (inactive) and 6.45% (inactive) in assay [4] (at 50.0 µM). The growth inhibition in assay [5] (setting [7]) is 75% (active); in assay [5] (setting [8]), 97% (active); in assay [5] (at 50.0 µM) it was 56.6% (inactive) and 17.4% (inactive); in assay [6] (setting [7]), 56% (inactive); in assay [6] (setting [8]) it was 98% (active); in assay [6] (at 50.0 µM), 83.1% (active) and 21.6% (inactive).
